Our source for the binding signal values is PMC12136788.

Numbering of substitutions follows the chain as printed. The full ranking holds about 24,000 sequences; the median of “enrichment r” is about 0.99, and the highest 2% start at about 3.7. This is one part of a sample in which the highest values are shown more often than they occur.

T1: UNK ZnF1-3 (human, UniProt Q9C0B0 31-174)
T1 sequence: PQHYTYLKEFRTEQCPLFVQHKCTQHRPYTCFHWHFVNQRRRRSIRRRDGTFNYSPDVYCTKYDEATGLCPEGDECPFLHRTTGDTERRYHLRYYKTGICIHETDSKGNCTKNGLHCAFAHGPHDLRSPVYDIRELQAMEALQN

B1: chr2:47388980:47388981:-_ENSG00000143933_ENST00000272298|hu_mus|hu_hu_hu_mus_True|8_68 (ssRNA)
RNA: GGGAGUUCUACAGUCCGACGAUCUUCAUCUGUUAACUUCUCGCCAAGGUUUGUCAUCACAUGGCGAAGUUCUGCAGCACUAAUAUAGCCAUUGCCAUCCUUAUCAAACACACGGAAUGCUUCUCUAAUUUCUUCUUCACUGUCCAACAGAGGAUUGAGCAUCA
B2: 160109231_160113639_413_CDS_ENSG00000112096_ENST00000546260|human|control|control (ssRNA)
RNA: GGGAGUUCUACAGUCCGACGAUCAACUUCAGUGCAGGCUGAAGAGCUAUCUGGGCUGUAACAUCUCCUGGAAAACUCGGAACCGGUACAAAUACGAAGCGAGUUCUCCUCCACGGAGAGGCCCGUCCGUAUGGGGCCUGGCUCCAACAGAGGAUUGAGCAUCA
B3: chr4:144460044:144460045:+_ENSG00000153147_ENST00000283131|hu_mus|hu_hu_hu_mus_False|28_78 (ssRNA)
RNA: GGGAGUUCUACAGUCCGACGAUCACGGUCCAUAGCCUGAAGAUCAACUUGCGGAUUCCAAUCAGAAUCAUAUAAAAUGACUACAUCAGCAGUUGCAAGAUUGAUGCCAAGACCACCAGCACGUGUGCUUAGCAUAAAUACAAACAACAGAGGAUUGAGCAUCA
B4: chr6:41756983:41756984:+_ENSG00000214736_ENST00000398881|hu_mus|FALSE|FALSE (ssRNA)
RNA: GGGAGUUCUACAGUCCGACGAUCAUCAAUGUCACUCAAGUUCCUGGCCAGCCAGACUCCCGCAGCAAAGAGUCCCAAAUUGAGGAUCAAGUUCCUCCGGAAGUCGUUUCGAUCGGUGGCGAAGCGGAAGACACCGCGGAGCCACAACAGAGGAUUGAGCAUCA
B5: 40918001_40923414_123_3pUTR_ENSMUSG00000028423_ENSMUST00000098143|mouse|control|control (ssRNA)
RNA: GGGAGUUCUACAGUCCGACGAUCAGCAGCAUCUGUAUUGAAUUUAAAAGUGCCUGAGACCGGAGGCGCCUCCGCCAUCCCGUGCCGCAGCACCUCAAGCGAGCCCCGCCACCGAGCGAAGGCUGUCACCUGGUCACGUGUCCCCAACAGAGGAUUGAGCAUCA
B6: chr7:140404665:140404666:+_ENSG00000090266_ENST00000247866|hu_hu|hu_hu_hu_mus_False|1_28 (ssRNA)
RNA: GGGAGUUCUACAGUCCGACGAUCUGCUCCUACUCGUCCAGAGAGUUUACAGUGUCAGUCCUCGUCAUCAGGAGGGAUUCCCAGUUCUUCAUCUGUCCACUGUGAAGGAUCAGGAUAUGAAAAGUGACCCAGCACAGCUUCUGACAACAGAGGAUUGAGCAUCA
B7: 30503004_30509812_319_CDS_ENSG00000126858_ENST00000394692|human|control|control (ssRNA)
RNA: GGGAGUUCUACAGUCCGACGAUCCAGAUCAGAUUUGUUCCCAACCAAUAUUAAAGGCAGCCUGCUGUCUUUGUCUGUUCUUUCAUUUAUGAGAGGAAUCCAUCGACUUGUUACCUUAUCAAUAGAAUGCUUGUUGUUAACGGCCAACAGAGGAUUGAGCAUCA
B8: chr13:9170561:9170562:+_ENSMUSG00000033499_ENSMUST00000091829|mus_mus|FALSE|FALSE (ssRNA)
RNA: GGGAGUUCUACAGUCCGACGAUCCCAUCAGCCCCCAUCCAUCUGCUGGACACCCUACCAAUGCGCACUUGUAGACCAACUAUUAAAAAAAAAAAAAAAGGAAGUAGCAGAGUUCCCUUAAUUUAGAAAAACUCAUUAUAGCUUCAACAGAGGAUUGAGCAUCA
B9: chr13:9170561:9170562:+_ENSMUSG00000033499_ENSMUST00000091829|mus_mus|motif|central (ssRNA)
RNA: B8 RNA with U80G, A81G
B10: chr18:67805652:67805653:+_ENSMUSG00000024537_ENSMUST00000025418|mus_hu|FALSE|FALSE (ssRNA)
RNA: GGGAGUUCUACAGUCCGACGAUCAUACUUAAUAAAAAUGGAUCUUAACUGUAGAGCCACCAGCUUUCUUGAAGGCAAUGAAUACACUUCAGCAUUUAUGCUAAGUUCUGUUGAAUUUCCUUCUGUGGUCGCAUAUGGAUUGUUCAACAGAGGAUUGAGCAUCA
B11: chr13:9170561:9170562:+_ENSMUSG00000033499_ENSMUST00000091829|mus_hu|FALSE|FALSE (ssRNA)
RNA: GGGAGUUCUACAGUCCGACGAUCCACUGGCCCUCAUUCAUCUGCGGGGACGUUCUAGAGAUAUGCACUUACAGACCAGUUACUUAAAAAAAAAAAAAAAAAGCAGAGUUCCCUUAAUUUAGAAAAACUCACUAUAUAUAGCUUCAACAGAGGAUUGAGCAUCA
B12: chr1:32384726:32384727:-_ENSG00000184007_ENST00000602725|perfect_dup|FALSE|FALSE (ssRNA)
RNA: GGGAGUUCUACAGUCCGACGAUCAGGAGGAAAUCAAUAAAUCUUGAAAUGUUCCGCAGCAGAAAACAUUAAAAAGACCACUAAAAUGCCUAUUAUUGAUCACUAUUUUCUCUAUUCAACUUGCUUGUUCCUUAGGAAGCUUCUCAACAGAGGAUUGAGCAUCA
B13: 48821072_48822033_622_CDS_ENSG00000108848_ENST00000240304|human|control|control (ssRNA)
RNA: GGGAGUUCUACAGUCCGACGAUCUGCAGCAAAGCUUUCAAUUGUCGACGUUGUGGACCUUAGCAGUUCUCUCUCUUCUUUUAAUUGCUCAACUAAUUUCAUCAUCCCCUGGGCUUCUUCUACUUUUCCUUCAGACCCUAAUUCCAACAGAGGAUUGAGCAUCA
B14: chr7:108137184:108137185:-_ENSG00000135241_ENST00000257694|hu_mus|motif|central (ssRNA)
RNA: GGGAGUUCUACAGUCCGACGAUCUCGAUAGAGUUCCUCACAUUCAUCCAGCGGCAUGUGAAACAAUCCCAGCAUAAAUGCGGAUAUGGCCCCUGUGCUUACUCCACAGAUGUAAUCAAAAAGCUGAUGAAUCGGCUUCUGAGUCAACAGAGGAUUGAGCAUCA

The target of this test is T1, UNK ZnF1-3. The experiment in a line: nsRBNS (natural sequence RNA bind-n-seq); RBNS binding buffer (assumed for nsRBNS): 25 mM Tris pH 7.5, 150 mM KCl, 3 mM MgCl2, 0.01% Triton X-100, 500 ug/ml BSA, 20 U/ml SUPERase-In, 4 C; UNK is unkempt and MSI1 is Musashi-1; names of the RNAs are library labels; protein concentration not given here; high values mean tight binding.
B1: the binding signal was determined as 0.795 enrichment R.

B2 had a binding signal of 0.808 enrichment R. The molecule B3 yielded a binding signal of 1.2 enrichment R. Turning to B4, the binding signal was found to be 1.55 enrichment R. The same measure for B5: 1.06 enrichment R; for B6: 1.15 enrichment R. B7 gave a binding signal of 0.92 enrichment R.

Consider B8, for which the binding signal stood at 5.05 enrichment R. The same measure for B9: 4.58 enrichment R. For B10, the binding signal stood at 1.04 enrichment R. As to B11, the binding signal stood at 6.5 enrichment R. As to B12, the binding signal worked out at 0.842 enrichment R. The result for B13 reads 0.686 enrichment R; that for B14, 1.13 enrichment R.
